The values that follow come from publication PMC4336329 (PLoS ONE, 2015).

About 14,000 (4.5%) of roughly 310,000 compounds showed an effect of 50% or more. The effect is printed as a negative number. Only a selection was taken, and strong results are over-represented in it overall.
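Note: peak tail current of the secondary pulse compared with the same well before compound.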

For this experiment, the target named is human ether-à-go-go-related gene (hERG) potassium channel (human, UniProt Q12809). Description: primary screen, population patch clamp on CHO cells stably expressing hERG; higher = less effect of the substance.
human ether-à-go-go-related gene (hERG) potassium channel, sequence (Q12809 whole entry, looked up): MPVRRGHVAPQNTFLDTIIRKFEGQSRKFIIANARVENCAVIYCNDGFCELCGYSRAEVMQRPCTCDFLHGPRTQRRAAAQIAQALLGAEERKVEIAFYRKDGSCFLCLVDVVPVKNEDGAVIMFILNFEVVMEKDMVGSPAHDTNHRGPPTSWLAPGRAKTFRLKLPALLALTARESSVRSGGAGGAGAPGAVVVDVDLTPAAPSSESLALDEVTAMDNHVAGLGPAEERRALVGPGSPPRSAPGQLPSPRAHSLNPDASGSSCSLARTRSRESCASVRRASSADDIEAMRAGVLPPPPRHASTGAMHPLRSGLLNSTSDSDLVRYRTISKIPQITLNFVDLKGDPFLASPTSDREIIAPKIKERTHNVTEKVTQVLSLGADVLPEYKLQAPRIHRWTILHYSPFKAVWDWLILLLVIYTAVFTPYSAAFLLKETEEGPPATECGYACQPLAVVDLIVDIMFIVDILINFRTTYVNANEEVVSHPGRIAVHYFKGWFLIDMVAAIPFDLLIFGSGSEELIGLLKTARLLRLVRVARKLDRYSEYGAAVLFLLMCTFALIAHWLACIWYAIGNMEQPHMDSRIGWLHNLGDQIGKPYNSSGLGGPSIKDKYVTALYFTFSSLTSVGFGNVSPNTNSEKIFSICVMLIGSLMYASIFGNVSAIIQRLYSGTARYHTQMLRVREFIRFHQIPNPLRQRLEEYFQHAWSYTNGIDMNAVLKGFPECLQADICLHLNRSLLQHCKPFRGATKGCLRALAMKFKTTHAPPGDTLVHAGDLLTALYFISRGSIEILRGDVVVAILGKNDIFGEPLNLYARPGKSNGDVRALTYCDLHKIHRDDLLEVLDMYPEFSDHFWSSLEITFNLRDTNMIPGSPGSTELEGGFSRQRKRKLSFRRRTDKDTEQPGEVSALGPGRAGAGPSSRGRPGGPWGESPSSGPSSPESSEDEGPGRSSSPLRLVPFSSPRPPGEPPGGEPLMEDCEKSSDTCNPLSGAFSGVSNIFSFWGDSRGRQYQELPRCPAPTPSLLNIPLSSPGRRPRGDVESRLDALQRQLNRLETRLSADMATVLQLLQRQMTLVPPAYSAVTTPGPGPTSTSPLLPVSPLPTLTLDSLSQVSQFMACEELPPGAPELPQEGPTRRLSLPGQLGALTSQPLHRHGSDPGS
As for `CSc1nc2c(c(=O)[nH]1)C(c1ccncc1)C(C(=O)OC(C)C)=C(C)N2` (stereo not drawn), the “hERG current change (%, negative = inhibition) at 10uM” value is given as -0.441%. The result for `COc1ccc(NC(=O)C(C)Sc2nnc(C3CC3)n2C2CC2)cc1` (stereo not drawn) reads -13.3%; that for `CC1CCN(c2oc(-c3ccccc3F)nc2C#N)CC1`, -10.7%; that for `CCOC(=O)Nc1ccc2nc3n(c(=O)c2c1)CCCCC3`, 7.45%. As for `CCOc1ccccc1CNC(=O)CCNS(=O)(=O)c1ccc2[nH]c(=O)oc2c1`, the “hERG current change (%, negative = inhibition) at 10uM” value is given as -2.89%. As for `CC1CCN(CCCNC(=O)CN2C(=O)CSc3ccc(S(=O)(=O)N4CCC(C)CC4)cc32)CC1`, the “hERG current change (%, negative = inhibition) at 10uM” value is -54.5%. The figure for `N/C(=N\OC(=O)CCCOc1ccccc1)c1ccccc1` is 7.28%. The result for `CCc1c(C)nc2c(OC)cccc2c1Cl` reads -2.25%; that for `COc1cccc(NC(=O)C(=O)NCC(c2ccco2)N2CCc3ccccc3C2)c1` (stereo not drawn), -9.29%; that for `CC(=O)Nc1ccc(Nc2ccc3c4c(cc(=O)n3C)-c3ccccc3C(=O)c24)cc1`, 9.74%. For the compound `CCOc1ccc(C(=O)Nc2nnc(SCC(=O)NCC3CCCO3)s2)cc1OCC` (stereo not drawn), the “hERG current change (%, negative = inhibition) at 10uM” value worked out at 9.52%. The figure for `COc1ccc(-c2nnc(SC(C(=O)c3c[nH]c4ccccc34)c3ccccc3)n2N)cc1OC` (stereo not drawn) is 2.03%; for `CCCCn1c(=NC(=O)c2cccnc2)c(C#N)cc2c(=O)n3cccc(C)c3nc21` it is -10.6%; for `COc1ccccc1CNC(=O)CN1CCC(n2cnc3cc(F)ccc32)CC1` it is -66%.

On to `CC(O)C(=O)O.Cc1ccc(CN(CC(O)COc2cccc3[nH]cc(C)c23)C(C)(C)C)cc1` (stereo not drawn), for which the “hERG current change (%, negative = inhibition) at 10uM” value was -60.8%.

Regarding `O=C(Nc1ccccc1)C1CCN(C(=O)c2ccc(Br)cc2)CC1`, the “hERG current change (%, negative = inhibition) at 10uM” value was -59.3%. `Cc1c(CN2CCCC(CO)(Cc3cccc(Cl)c3)C2)cnn1C` (stereo not drawn): the “hERG current change (%, negative = inhibition) at 10uM” value stood at -11.2%.

With `C=CCn1cc(C(=O)NCc2ccco2)c(=O)c2cc(S(=O)(=O)N3CCCCCC3)ccc21`, the “hERG current change (%, negative = inhibition) at 10uM” value is -36.4%. Take `O=C1c2ccccc2C(=O)N1CCCn1ccnc1`: the “hERG current change (%, negative = inhibition) at 10uM” value came to 17.1%. The result for `CCOC(=O)COc1ccc([N+](=O)[O-])cc1` reads -5.07%; that for `O=C1NC(=O)C(CCc2ccncc2)(CCc2ccncc2)C(=O)N1C1CCCCC1`, -75.3%; that for `O=C(C1=C[C@H](c2ccccc2)C[C@H](OCCCCO)O1)N1CCN(Cc2ccccc2)CC1`, -38.9%. As for `CC1CCN(CCOc2ccccc2-c2ccccc2)CC1.O=C(O)C(=O)O`, the “hERG current change (%, negative = inhibition) at 10uM” value was -58.6%.

For `O=C(CN1CCN(c2ccccn2)CC1)Nc1ccc(F)cc1.O=C(O)C(=O)O`, the “hERG current change (%, negative = inhibition) at 10uM” value is reported as -47.2%. The figure for `CC(=O)Nc1ccc(OCCOc2ccc([N+](=O)[O-])cc2)cc1` is 0.991%; for `COc1ccc(C(=O)N/C(=C\c2cn(C)c3ccccc23)C(=O)NCCCN2CCOCC2)cc1` it is 4.94%. Consider `Cn1cccc1CC(=O)N/N=C/c1ccc([N+](=O)[O-])cc1`, for which the “hERG current change (%, negative = inhibition) at 10uM” value is -1.88%. Turning to `Cc1cc(C(=O)Nc2cc(C(F)(F)F)ccc2N2CCOCC2)no1`, the “hERG current change (%, negative = inhibition) at 10uM” value amounted to 5.97%. The figure for `CSc1ccc(/C=C/C(=O)c2ccc(NC(=O)Cc3ccccc3)cc2)cc1` is -4.59%. The result for `Cc1ccc(NC(=O)Cc2ccc(Cl)c(Cl)c2)cc1S(=O)(=O)N(C)C` reads 7.88%.

As for `CCc1ccc[n+](-c2[nH]c(=O)sc2/C=N/N=C(\N)[O-])c1`, the “hERG current change (%, negative = inhibition) at 10uM” value is -10%. As to `COC1CCCN(C(=O)c2ccc(OC3CCN(S(=O)(=O)N(C)C)CC3)cc2)C1` (stereo not drawn), the “hERG current change (%, negative = inhibition) at 10uM” value is reported as 8.14%. The result for `Clc1ccc(-c2csc(N/N=C/c3cccnc3)n2)c(Cl)c1` reads -11.9%.

Take `CC1=C(C(=O)NC2CC(C)(C)Cc3c2cnn3-c2cccc(F)c2)OCCO1` (stereo not drawn): the “hERG current change (%, negative = inhibition) at 10uM” value is recorded as -43.5%. The result for `CN1CCc2c(sc(NC(=O)Cc3ccccc3)c2C#N)C1.Cl` reads -7.24%; that for `Cc1ncoc1C(=O)N1CCCC(C(=O)c2cccc(OC(C)C)c2)C1` (stereo not drawn), 10.3%; that for `COC(=O)c1ccc(N2CCN(C)CC2)c([N+](=O)[O-])c1`, -63.4%. In the case of `Cc1cc(NC(=O)Cn2c(=O)n(CCCCC(=O)NC3CCN(Cc4ccccc4)CC3)c(=O)c3ccccc32)n[nH]1`, the “hERG current change (%, negative = inhibition) at 10uM” value is recorded as 26.5%.

For the compound `Cc1oc(-c2cccc(Cl)c2)nc1CN1CCC(C(=O)N2CCN(c3ccccc3F)CC2)CC1`, the “hERG current change (%, negative = inhibition) at 10uM” value was -69.1%. Regarding `C/C(=N\NC(=O)CSc1nc(C)cc(C)n1)c1ccc([N+](=O)[O-])cc1`, the “hERG current change (%, negative = inhibition) at 10uM” value is -10.8%. The result for `CCN(CC)CCCN(Cc1cc2cc3c(cc2[nH]c1=O)OCO3)C(=S)Nc1ccc(OC)cc1` reads -46.8%; that for `O=c1cc(N2CCCCC2)c(-c2ccccc2)nn1Cc1ccc(Cl)cc1`, -1.99%; that for `CN(CC(=O)Nc1ccc(Cl)c(Cl)c1)C(=O)CC1OC(=O)c2ccccc21` (stereo not drawn), -70.3%. Consider `O=C(COc1ncnc2cc([N+](=O)[O-])ccc12)NC(=O)NC1CCCCC1`, for which the “hERG current change (%, negative = inhibition) at 10uM” value is -56.5%. The figure for `O=C(Cn1nnc(-c2ccncc2)n1)N1CCc2ccccc21` is 15.2%; for `Cc1ccc(C(=O)N/C(=C/c2cccnc2)C(=O)O)cc1` it is 8.41%; for `O=C(CCN1C(=O)/C(=C/c2cccc(Br)c2)SC1=S)NNC(=O)c1cccnc1` it is 6.24%.

In the case of `O=c1[nH]cccc1-c1nc2ccccc2n1Cc1ccc(F)cc1`, the “hERG current change (%, negative = inhibition) at 10uM” value is -22.5%. The figure for `O=C1COc2ccc(N3C(=O)c4ccccc4C3=O)cc2N1` is 27.5%; for `Cc1csc(NC(=O)CCC(=O)N(CC(=O)NC2CCCC2)c2ccccc2)n1` it is -3.43%; for `Cc1ccc(NC(=O)c2ccc3nccnc3c2)c(C)c1` it is -2.58%. On to `Cc1cc[n+](CC(=O)c2ccc3c(c2)OCCO3)cc1.[Br-]`, for which the “hERG current change (%, negative = inhibition) at 10uM” value was determined as -22.2%. On to `COc1cccc(-c2cc(C(F)(F)F)n3nc(C(=O)N4CCCCC4c4cccnc4)cc3n2)c1` (stereo not drawn), for which the “hERG current change (%, negative = inhibition) at 10uM” value turned out to be -23.1%.

With `Br.C=CCn1c(C)csc1=Nc1ccc(C(=O)O)cc1`, the “hERG current change (%, negative = inhibition) at 10uM” value is recorded as 13.5%. The figure for `CC(C)c1cccc(C(C)C)c1NC(=O)CN1C(=O)NC2(CCCC2)C1=O` is 14.8%. `CC(=O)N(C)c1ccc(N2CCOCC2)c2c1C(=O)c1ccccc1C2=O`: the “hERG current change (%, negative = inhibition) at 10uM” value is on record as -0.974%.

`O=C(Nc1ccc(C(=O)O)cc1)/C(=C\c1ccc2c(c1)OCO2)NC(=O)c1ccccc1`: the “hERG current change (%, negative = inhibition) at 10uM” value is recorded as 22%. Turning to `CCS(=O)(=O)c1ccc(C(=O)Nc2cccc(Cl)c2)c(Cl)c1Cl`, the “hERG current change (%, negative = inhibition) at 10uM” value is given as -3.97%.

As for `Clc1cc(Br)ccc1OCCOCCN1CCCC1.O=C(O)C(=O)O`, the “hERG current change (%, negative = inhibition) at 10uM” value is listed as -57.1%. The figure for `CN(Cc1ccccc1F)C(=O)c1ccc(NS(=O)(=O)c2ccc3[nH]c(=O)[nH]c3c2)cc1` is 6.14%; for `CC(=N)C1=C(O)CC(C)(C)CC1=O` it is 1.84%. Consider `CC(C)(C)NCCOCCOc1ccc(Cl)cc1C(C)(C)C.O=C(O)C(=O)O`, for which the “hERG current change (%, negative = inhibition) at 10uM” value is recorded as 0.207%. For the compound `COc1cc(OC)c(NS(=O)(=O)c2cn(C)cn2)cc1Cl`, the “hERG current change (%, negative = inhibition) at 10uM” value is recorded as 5.67%. For `CCOCCCN(C(=O)Cn1nnc(-c2ccc(OC)c(OC)c2)n1)C(C(=O)NCC1CCCO1)c1ccc(F)cc1` (stereo not drawn), the “hERG current change (%, negative = inhibition) at 10uM” value was -12.8%.

As for `O=C(CSc1ccc2nnc(-c3ccccn3)n2n1)Nc1ccc2c(c1)OCO2`, the “hERG current change (%, negative = inhibition) at 10uM” value was -33.7%. The figure for `Cc1cc(=O)oc(C)c1C(=O)NCCCN1CCN(c2ccc(F)cc2)CC1` is -53.6%; for `CCn1c(SCC(=O)Nc2ccccc2)nc2nc3c(cc2c1=O)COC(C)(C)C3` it is -61.8%. Take `O=C(C1CCCCC1)N1CCN(S(=O)(=O)c2cccc([N+](=O)[O-])c2)CC1`: the “hERG current change (%, negative = inhibition) at 10uM” value is reported as -13.1%.

Regarding `O=C1NC(c2ccccc2)=NC1(NS(=O)(=O)c1ccccc1)C(F)(F)F` (stereo not drawn), the “hERG current change (%, negative = inhibition) at 10uM” value turned out to be -3.5%. The figure for `CC(=O)Nc1ccc2c(c1)nc(CCN1CCC(C)CC1)n2C` is 8.83%; for `O=C(CSc1ccc2nnc(-c3ccc(Cl)cc3)n2n1)N1CCCc2ccccc21` it is 1.71%. The result for `CN1C[C@@H]2C[C@@H](C3=Cc4cc(Cl)ccc4OC3)N3CCC[C@@]23C1=O` reads -32.7%; that for `COc1ccc(C(=O)NC(=S)NC(C)c2ccccc2)cc1` (stereo not drawn), 21.8%. The result for `CCCc1c(C(=O)N/N=C/c2ccccc2C(F)(F)F)nnn1-c1nonc1N` reads 11.8%; that for `Cc1ccc(/C=N/Nc2ccc(Cl)nn2)cc1`, -0.808%. Turning to `COc1ccccc1C(=O)Nc1ccnn1C1CCN(CCCc2ccccc2)CC1`, the “hERG current change (%, negative = inhibition) at 10uM” value was -78.3%. The result for `CC(=O)Nc1ccc(S(=O)(=O)NCCC(=O)Nc2ccc(C)c(F)c2)cc1` reads -0.433%; that for `CSc1ccc(CNCC2CCCO2)cc1.Cl` (stereo not drawn), 2.99%. For `Cc1ccc2cccnc2c1N`, the “hERG current change (%, negative = inhibition) at 10uM” value amounted to 4.5%. The result for `O=C(CN1CCN(c2ccccn2)CC1)Nc1ccc(Cl)c(C(F)(F)F)c1` reads -7.97%. The result for `O=C(NCc1ccc(F)cc1)c1cccnc1` reads 9.37%; that for `COc1ccc(CN2CCN(C(=O)CC(C)C)CC2)cc1Br`, -4.54%. The figure for `CCN(CC)S(=O)(=O)c1ccc(-c2nnc(SCc3nnc(-c4ccc(C)cc4)o3)n2CC)cc1` is -55.2%; for `O=C(NCCCN1CCOCC1)C(=O)NCC1OCCN1S(=O)(=O)c1ccc(F)cc1` (stereo not drawn) it is -10.2%. On to `O=C(NCC1CCN(Cc2cccc(Cl)c2)CC1)Nc1ccc(Cl)cc1`, for which the “hERG current change (%, negative = inhibition) at 10uM” value was -76.2%.

With `O=C(c1ccccc1)c1ccc(OCC(O)CN2CCCC2)cc1` (stereo not drawn), the “hERG current change (%, negative = inhibition) at 10uM” value is -45.3%. The figure for `O=C(NCC(c1ccco1)N1CCc2ccccc2C1)c1ccccc1` (stereo not drawn) is -19%.
